# Source: PubChem BioAssay (EPA / NIEHS)
# Several values for one entry are separate records, joined by “and”; a condition that tells them apart may be missing. Identical values can stand only once. Where a structure was tested more than once in an assay, its records may differ in their call. Activity calls are given as the source filed them. How the source made its calls: active means hit-call score of the fitted dose curve at least 0.9, where 1 is the maximum; inactive means score below 0.9.
# Assay: APR_HepG2_CellLoss_72hr: Apredica 72-hour HepG2 Assay for Cell Loss (AID 2282915)
# Conditions: high-content imaging
# Method: APR_HepG2_72hr is a cell-based, multiplexed-readout assay that uses HepG2, a human liver cell line, with measurements taken at 72 hours after chemical dosing in a 384-well plate.APR_HepG2_CellLoss_72hr is one of 10 assay component(s) measured or calculated from the APR_HepG2_72hr assay. It is designed to make measurements of cell number, a form of viability reporter, as detected with fluorescence intensity signals by HCS Fluorescent Imaging technology.Data from the assay component APR_HepG2_CellLoss_72hr was analyzed into 1 assay endpoint. This assay endpoint, APR_HepG2_CellLoss_72hr, was analyzed with bidirectional fitting relative to DMSO as the negative control and baseline of activity. Using a type of viability reporter, measures of all nuclear dna for gain or loss-of-signal activity can be used to understand the viability at the cellular-level. Furthermore, this assay endpoint can be referred to as a secondary readout, because this assay has produced multiple assay endpoints where this one serves a viability function. To generalize the intended target to other relatable targets, this assay endpoint is annotated to the cell cycle intended target family, where the subfamily is proliferation.
# Cells were treated with dimethyl sulfoxide (DMSO) as a solvent control at a final concentration of 0.5% v/v or with compounds in DMSO with a resulting final DMSO concentration of 0.5% v/v. Compound treatment was done at concentrations of 0.39, 0.78, 1.56, 3.12, 6.24, 12.5, 25, 50, 100, and 200 uM in duplicate on each plate. Cells were treated with compounds for 1, 24, or 72 hr. Carbonyl […] m-chloro-phenylhydrazone (CCCP) and taxol were used as positive controls for mitochondrial function and cytoskeletal stability, respectively; DMSO served as the negative control for this experiment. Cells were fixed by the direct addition of 50 uL formaldehyde in Hank's Balanced Salt Solution (HBSS) to a final concentration of 3.7%. After incubation in the fixation medium for 30 min at room temperature (293-298 K), cells were rinsed twice with HBSS and treated with cell permeabilization buffer (16 uL of 0.5% Triton X-100) for 10 min at room temperature (293-298 K) before labeling. For mitochondrial membrane potential and mitochondrial measurements, pre-fixed cells were incubated with 50 uL of MitoTracker Red CMXRos (Invitrogen) at a concentration of 250 nM for 30 min before fixation. In the remaining cases, post-fixed cells were labeled by incubation with a multiplexed mixture of primary antibodies in HBSS for 60 min at room temperature (293-298 K) to detect immunoreactivity of c-Jun (1:500), phospho-histone H3 (1:100), phospho-histone H2A.x (1:200), p53 (1:400), alpha-tubulin (1:200) and Hoechst 33342 (2 ug/mL). Cells were labeled for multiplexed imaging on two separate plates: a) Hoechst 33342, MitoTracker Red, phospho-histone H3, and alpha-tubulin, and b) Hoechst 33342, phospho-histone H2A.x, and c-Jun. A final rinse with HBSS (50 uL) was performed before analysis. The primary and secondary antibodies for the proteins were phospho-histone H3 (rabbit anti-phospho-histone H3 and FITC-donkey anti-rabbit IgG), phospho-histone H2A.x (mouse anti-phospho-histone H2A.x and FITC-donkey anti-mouse IgG), c-Jun (rabbit anti-phospho-c-Jun and Cy3-donkey anti-rabbit IgG), p53 (sheep anti-p53 and Cy5-donkey anti-sheep IgG), alpha-tubulin (mouse anti-alpha-tubulin and Cy5-donkey anti-mouse IgG). These antibodies are available as the CellCiphr HepG2 assay kit (Millipore).Digital images of each well were captured using a Cellomics ArrayScan VTI (Thermo Scientific Cellomics) (0.8 NA objective, 0.63x optical coupler, and XF-93 filter set) at 20x magnification. The images were acquired using the autofocus feature of the ArrayScan instrument, which entails the following steps. First, the camera focuses on channel 1 (Hoechst 33342), where nuclei are identified. Second, a Z offset of 1 um is used for capturing mitochondria (MitoTracker Red). […]
SMILES,outcome,AC50
CCCN(CCC)c1c([N+](=O)[O-])cc(S(N)(=O)=O)cc1[N+](=O)[O-],inactive,38.6 µM (active) and 39.2 µM (active) and 46.7 µM (active)
CCc1nn(C)c(C(=O)NCc2ccc(C(C)(C)C)cc2)c1Cl,,20.7 µM (active)
Fc1ccc(Oc2ccnc3cc(Cl)cc(Cl)c23)cc1,,76.2 µM (active)
COC(=O)N(OC)c1ccccc1COc1ccn(-c2ccc(Cl)cc2)n1,,1.44 µM (active)
CC(C)Oc1cc(-n2nc(C(C)(C)C)oc2=O)c(Cl)cc1Cl,,58.9 µM (active)
CCOP(=S)(OCC)SCn1c(=O)oc2cc(Cl)ccc21,,61.4 µM (active)
CS/C(C)=N/OC(=O)N(C)SN(C)C(=O)O/N=C(\C)SC,inactive,
CCNc1nc(Cl)nc(NC(C)C)n1,inactive,
COc1nc(C)nc(NC(=O)NS(=O)(=O)c2ccccc2CCC(F)(F)F)n1,inactive,
C=CCC1=C(C)C(OC(=O)C2C(C=C(C)C)C2(C)C)CC1=O (stereo not given),,57.1 µM (active) [middle of 4 runs]
COP(=S)(OC)Oc1nc(Cl)c(Cl)cc1Cl,,151 µM (active)
Oc1ccccc1-c1ccccc1,inactive,
N#Cc1cc(Br)c(O)c(Br)c1,,101 µM (active)
Cc1cc(Cl)ccc1OCC(=O)O,inactive,
CCOC(=O)CC(SP(=S)(OC)OC)C(=O)OCC (stereo not given),,109 µM (active)
Cc1c(F)c(F)c(COC(=O)C2C(/C=C(\Cl)C(F)(F)F)C2(C)C)c(F)c1F (stereo not given),inactive,
COc1ccc(C(c2ccc(OC)cc2)C(Cl)(Cl)Cl)cc1,,72.7 µM (active)
CC1COC(Cn2cncn2)(c2ccc(Oc3ccc(Cl)cc3)cc2Cl)O1 (stereo not given),,10.6 µM (active)
CCCCC(CC)COC(=O)c1ccccc1C(=O)OCC(CC)CCCC (stereo not given),inactive,
CC(C)(C)c1ccc(CSc2cnn(C(C)(C)C)c(=O)c2Cl)cc1,,8.33 µM (active)

SMILES,outcome,AC50
CCCCNC(=O)n1c(NC(=O)OC)nc2ccccc21,,8.47 µM (active)
CCCCOC(=O)c1ccccc1C(=O)OCCCC,inactive,
COc1nc(NC(C)C)nc(NC(C)C)n1,inactive,
COP(N)(=O)SC (stereo not given),inactive,
COC(=O)C=C(C)OP(=O)(OC)OC,inactive,
O=C(Nc1ccccc1)Nc1ccnc(Cl)c1,,53.8 µM (active)
C=CC1(C)OC(=O)N(c2cc(Cl)cc(Cl)c2)C1=O (stereo not given),inactive,
CCNc1nc(Cl)nc(NCC)n1,inactive,
CCON=C(CC)C1=C(O)CC(c2c(C)cc(C)cc2C)CC1=O (stereo not given),inactive,
C=CCC1=C(C)[C@@H](OC(=O)[C@@H]2[C@@H](C=C(C)C)C2(C)C)CC1=O,,102 µM (active)
CNC(=S)S,,36.7 µM (active)
O=C(O)c1nc(Cl)ccc1Cl,inactive,
C#CCOS(=O)OC1CCCCC1Oc1ccc(C(C)(C)C)cc1 (stereo not given),,3.12 µM (active)
COc1cnc(OC)n2nc(NS(=O)(=O)c3c(OCC(F)F)cccc3C(F)(F)F)nc12,inactive,
CC(C)C1(C)N=C(c2nc3ccccc3cc2C(=O)O)NC1=O (stereo not given),inactive,
O=C(O)COc1nc(Cl)c(Cl)cc1Cl,inactive,
COC(=O)C(C)Oc1ccc(Oc2ccc(Cl)cc2Cl)cc1 (stereo not given),inactive,
CNC(=O)ON=CC(C)(C)SC,inactive,
N#CC(CCc1ccc(Cl)cc1)(Cn1cncn1)c1ccccc1 (stereo not given),inactive,
